# From ChEMBL document CHEMBL3988442, “University of Dundee, Small-Polar-MMV Screening Library” (2021)
# Out of some 48,000 compounds screened, about 13,000 (27%) showed an effect of 50% or more. This is one part of the list.
# Test system: Wolbachia pipientis
# Assay: Anti-Wolbachia Cell-Based Screen
# Assay type: functional
# Parameters: scale not given: in the data most compounds retested in dose-response had high values
# Conditions: 5 µM
row,Structure (SMILES),Percent Effect
1,CC(C)CC(=O)N1CC(=O)N(CCc2ccccc2)CC(O)C1 (centres undefined),118.7%
2,CC1=C(c2ccc(C(C)C)cc2)S(=O)(=O)N=C1N1CCc2ccccc21,127.3%
3,COc1ccc(OC)c(C(=O)N(C)Cc2ncc(C)c(OC)c2C)c1,-4.561%
4,Cc1cccc(CN2CCc3ncnc(-c4ccsc4)c3CC2)n1.O=C(O)C(F)(F)F,18.15%
5,O=C(NCC(F)(F)C(F)F)c1ccncc1,-18.96%
6,CCN(CC)C(=O)[C@@H]1C[C@H](N)CN1c1noc(-c2ccccc2)n1,2.719%
7,CN(C)c1ccnc(C2CCCN2)n1.Cl (centres undefined),126.4%
8,Cc1oc(C(=O)O)cc1S(=O)(=O)Nc1cc(Cl)ccc1F,4.903%
9,Cn1cc(CN2CCOC(c3nccnc3-c3cccc(F)c3)C2)cn1 (centres undefined),187.6%
10,CC(C(=O)N1CCC(Cc2ccc(F)cc2)CC1)n1ccnc1 (centres undefined),-3.796%
11,Cc1nnc(CSc2n[nH]c(-c3ccccn3)n2)o1,3.251%
12,Cc1cccc2c1nc1n2[C@@H](CNC(=O)c2ccncc2)COC1,-9.503%
13,Cc1cc(=O)[nH]c(=O)n1COCCOCc1ccccc1,87.63%
14,Cl.O=C(C1CC1)N1CCc2ccccc2C12CCNCC2,85.13%
15,Cc1nc(-c2cc(Cl)c3c(c2)CC(CN)O3)c[nH]1 (centres undefined),12.8%
16,O=C(CC1CC1)N1Cc2nccn2CC(Cn2ncccc2=O)C1 (centres undefined),90.4%
17,CC(C)N1CCC(CC(=O)N2CCC(C(O)c3nccn3C)CC2)CC1 (centres undefined),112.6%
18,COCC(=O)N1CCN(Cn2nc(C)c(Br)c2C)CC1,100.8%
19,CC(C)Cc1noc(COc2ccc(N(C)C(N)=O)cc2)n1,-17.39%
20,CCOC1COC2(CCN(c3ncc(C)cn3)CC2)C1 (centres undefined),100.2%
21,COc1cccc2[nH]cc(CCNC(=O)N3CCC[C@H]3CO)c12,0.855%
22,O=C1NCCN1C1CCN(Cc2nc(-c3ccoc3)no2)CC1,0.168%
23,Cc1cccc(C(=O)N2CCCC(c3nccn3Cc3cscn3)C2)n1 (centres undefined),13.18%
24,O=S1(=O)NC(c2ccnc(N3CCCCC3)n2)=Nc2ccccc21,89.99%
25,Cn1cccc1C(=O)N1CC2(CCN(C(=O)c3cccnc3)C2)C1.O=C(O)C(F)(F)F,98.8%
26,CC(C)C1CN(C(=O)Nc2cnn(CC(F)F)c2)CCO1 (centres undefined),14.22%

row,Structure (SMILES),Percent Effect
1,CN(C)CC1(O)CCN(C(=O)c2cnc(-c3cccnc3)nc2)C1 (centres undefined),-2.107%
2,CCc1ccc(S(=O)(=O)Nc2cn(C)cc(Br)c2=O)cc1,-15.07%
3,Cc1nn(C)c2nc(N(Cc3ccccn3)CC3CCCO3)sc12 (centres undefined),-1.375%
4,c1cnnc(N2CCCC2CNCc2nnc(C3CC3)o2)c1 (centres undefined),-1.218%
5,CNc1cccc(C2CCCN(C(=O)Cc3ccccc3)C2)n1 (centres undefined),110.2%
6,CS(=O)(=O)N1C[C@@H]2CCN(C(=O)c3ccco3)[C@@H]2C1,-6.962%
7,O=C(NCC1(c2ccc(F)cc2)CCC1)N1CCC2(C1)OCCO2,-19.46%
8,Cc1ccccc1C1(O)CCN(C(=O)CCc2cn3ccccc3n2)C1 (centres undefined),-1.584%
9,CC(=O)N1CCO[C@@H]2CN(C(=O)c3ccc4ncccc4c3)CC[C@@H]2C1.O=C(O)C(F)(F)F,-0.4432%
10,Cc1cc(OCc2cccc(F)c2)ccc1NC(=O)C(C)NC(N)=O (centres undefined),-0.2467%
11,O=C(O)c1c(-c2ccncc2)ncc2c1CCN(Cc1ccco1)C2,103.7%
12,Cc1cnc(C)c(N2CCN(Cc3ccc(C)c(C)c3)CC2)n1,-24.43%
13,COCC[C@]1(O)CCN(c2ncc(Cl)cc2F)C[C@H]1C,-5.057%
14,CC(C)(C)c1cc(C[C@H]2CNCC[C@H]2CC(=O)Nc2ccccc2)no1,-4.037%
15,N#Cc1cccnc1NCc1cccnc1N1CCCCC1,16.56%
16,CCOc1ccc(C#N)cc1NCC(=O)Nc1cc(F)ccc1F,-5.639%
17,CN(CC(=O)N1CCC(Oc2ccc(C(F)(F)F)cn2)CC1)S(C)(=O)=O,103.2%
18,CN1CC2(CCN(Cc3cc(Cl)ccc3OCC(=O)O)CC2)OC1=O,-19.61%
19,CS(=O)(=O)N1CCOC(CNC(=O)c2cccc(C#N)c2)C1 (centres undefined),-22.73%
20,Cc1cnn(CC2CCCCN2CCn2cncn2)c1 (centres undefined),-5.934%
21,NC(=O)C1CCN(C(=O)NCc2ccc(-c3ccn[nH]3)cc2)CC1,110.5%
22,CC(=O)N1CCCC1c1nccnc1Nc1ncccn1 (centres undefined),114.6%
23,CCC(=O)Nc1ccc(C(C)Nc2nc3c(cnn3C)c(=O)[nH]2)cc1 (centres undefined),-8.968%
24,Cc1ccc(N2CC[C@H]3C[C@H](C(=O)NCc4ccco4)O[C@@H]3C2)cc1.O=C(O)C(F)(F)F,96.02%
25,Cc1c(C(C)NC(=O)Nc2ccc(F)cc2F)cnn1C (centres undefined),-7.694%
26,Cc1ccc(CN(C)C(=O)CN2CCCC2Cn2cccn2)o1 (centres undefined),15.96%

row,Structure (SMILES),Percent Effect
1,CN(C)C(=O)c1ccc2c(c1)N(C)C(CC(=O)NCc1ccno1)CO2 (centres undefined),-14.39%
2,CC(=O)NCCNC(=O)NCC1Cc2ccccc2O1 (centres undefined),101.6%
3,CC(C)N1CCCC(C(=O)NC(C)(C)c2nnc(N)s2)C1 (centres undefined),-13.81%
4,O=C(CC1COCCN1C(=O)c1cscn1)c1ccccc1 (centres undefined),5.406%
5,Cc1nc(CN2CCCC2Cn2cccn2)nc2ccccc12 (centres undefined),5.126%
6,COCCC1COC2(CCN(C(C)=O)CC2)C1 (centres undefined),-6.336%
7,Cc1nc(CN2CCOCC23CCN(c2ccc(C#N)cc2)CC3)cs1.O=C(O)C(F)(F)F,-24.99%
8,O=C(NCc1ccco1)[C@H]1C[C@H]2OCC[C@H]2N(C(=O)c2ccncc2)C1.O=C(O)C(F)(F)F,-2.028%
9,COCc1cc(N2CCN(Cc3ccncc3)CC2)n2nccc2n1,2.178%
10,CO[C@H]1CC[C@H]2[C@H]1OCCN2C(=O)c1ccc(C)nc1,6.779%
11,Cc1cc(-c2nn3c(C4CC4)nnc3s2)on1,189.6%
12,Cn1ccc(C(=O)N2CCc3[nH]nc(Nc4ccccc4)c3C2)n1,131.4%
13,Cc1cc(CNC(=O)C2CCN(CC(N)=O)CC2)cc(C)n1,2.597%
14,CN(C)C(=O)CNC(=O)CCn1ncc2c(Cl)cccc21,7.628%
15,COc1ccc(-c2nc(CN3CCOCS3(=O)=O)c(C)o2)cc1,1.396%
16,CC(Nc1ncnc2c1CCNC2)c1ccc(C(C)(C)C)cc1 (centres undefined),30.56%
17,COCCN(Cc1ccc(F)cc1C#N)CC(F)(F)F,-22.68%
18,CCN1CCOCC12CCN(C(=O)c1ccsc1)CC2.O=C(O)C(F)(F)F,-8.879%
19,Cc1cccc(S(=O)(=O)NCC(C)N2CCN(C)CC2)c1Cl (centres undefined),-7.911%
20,Cc1csc(CCNc2ccc(C#N)cn2)n1,-3.132%
21,O=C(O)C(F)(F)F.O=C1CC2(CCCCN2CC2CC2)CN1c1ccccc1 (centres undefined),-2.383%
22,C[C@H]1C(=O)NC[C@H]2CN(CCc3ccccc3)C[C@H]21.O=C(O)C(F)(F)F,113.2%
23,CC(C)CSCCN1CCCN(S(C)(=O)=O)CC1,87.23%
24,CCC(Nc1nnnn1-c1ccccc1)C(=O)NCc1ccsc1 (centres undefined),4.065%
25,O=C(NCC1(CO)CC1)c1ccccc1Br,-13.86%
26,CCN(C)C1COC2(CCN(C(=O)c3cccc(Cl)c3)CC2)C1.O=C(O)C(F)(F)F (centres undefined),-32.01%

row,Structure (SMILES),Percent Effect
1,CC(NC(=O)NCc1cccc(Cl)c1)(C(=O)O)c1ccco1 (centres undefined),5.605%
2,COC(=O)c1ccc(Cl)c(NS(=O)(=O)c2cn(C)cn2)c1,1.86%
3,CC(C)S(=O)(=O)Cc1cccc(NC(=O)c2ccc[nH]2)c1,19.64%
4,CCCN(CCC)C1(Cc2cc(-c3cccc(O)c3)on2)COC1,-7.184%
5,COc1ccc(CN2CC3(CCNCC3)CCC2=O)c(F)c1F,-14.66%
6,CN(CCc1cccs1)C(=O)Nc1ccc2c(c1)C(=O)N(C)CC2,-32.58%
7,CN1CCN(c2ncnc3c2CCN(S(=O)(=O)C2CC2)CC3)CC1.O=C(O)C(F)(F)F,114.5%
8,COc1ccc(CNCc2cn(C)nc2C)cc1,122.7%
9,CC(C)Cc1noc(CN(C)C2CCS(=O)(=O)C2)n1 (centres undefined),-20.93%
10,CS(=O)(=O)N1CC2(CCN(c3nccs3)CC2)c2ccccc21,6.686%
11,CN(C)CCCN(CCC#N)C(=O)Nc1ccc2[nH]ccc2c1,-1.012%
12,CCN(CC)C(=O)[C@@H]1C[C@@H](NC(=O)c2ccn(C(C)(C)C)c2)CN1C,-2.553%
13,N[C@H]1CN(C(=O)CCc2cc(Cl)no2)C[C@@H]1c1ccccc1,0.8182%
14,Cc1cc(CN(C)C(=O)NCc2ccnc(N(C)C)c2)no1,-11.21%
15,Cc1nnsc1CN1C[C@H]2CC[C@@H]1CN(Cc1ccc(F)cc1)C2,24.86%
16,Cc1nn(C)cc1C(=O)N1CCCN(C2Cc3ccccc3C2)CC1,-1.892%
17,O=C(c1ccsc1)N1CCc2c(CN3CCCC3)n[nH]c2C1,-0.6462%
18,COc1ccc2cc(C3CN(C(=O)CN4CCCC4)CCO3)ccc2c1 (centres undefined),0.8606%
19,Cc1csc(NC(=O)CN2CCc3nn(C)c(=O)cc3C2)n1,-32.21%
20,Cc1nc(N2CCOCC2)nc(C)c1NS(=O)(=O)c1ccccc1,4.303%
21,Cc1nn2cccnc2c1C(=O)NCc1ccnc(OCC2CC2)c1,2.843%
22,Cc1ccc(OCC(=O)NCc2ccccc2F)nc1,-9.663%
23,CNc1ncc(CN(C)C(=O)[C@@]23CNC[C@@H]2CN(C(=O)C2CC2)C3)cn1,-3.257%
24,Cc1ccc(CN(C)C(=O)c2cccc(NC(N)=O)c2)o1,-0.4854%
25,CC(=O)N1CCCC(c2ccnc(Nc3cnccn3)c2)C1 (centres undefined),134%
26,CCN1CC2(CCC1=O)CCN(Cc1nncn1C)CC2,-22.02%
